Only some compounds are listed: those with a hit (about 1.4% of all), similar ones and a draw of the others.
E coli Lon inh: E. coli protease La inhibition. P0A9M0. purified E. coli Lon protease, fluorescence polarization. inhibition, % at 7.94 µM. 360,000 tested, 0.42% active; in the data active = inhibition above about 13%, passing the limit was not always enough;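 note: 0% = enzyme with probe and DMSO and 100% = no enzyme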
MEX-5 binding: C. elegans MEX-5 TCR-2 RNA binding activity | AID 1832 | 300,000 tested, 0.38% active | activity score (negative = inhibition of binding), % at 10 µM | MEX-5/FITC-TCR2 RNA binding, fluorescence polarization; hits give low values | Q9XUB2;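 active = inhibition past about -25% in most replicates, and total fluorescence under double the plate's negative control median, limit read from the data; inconclusive = replicates evenly split on the limit, or fluorescence at least double controls; inactive = too little inhibition in most replicates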;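 note: 0% = DMSO and -100% = 5 µM competing unlabeled TCR2 RNA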
Target sequence (Q9XUB2 whole entry, looked up): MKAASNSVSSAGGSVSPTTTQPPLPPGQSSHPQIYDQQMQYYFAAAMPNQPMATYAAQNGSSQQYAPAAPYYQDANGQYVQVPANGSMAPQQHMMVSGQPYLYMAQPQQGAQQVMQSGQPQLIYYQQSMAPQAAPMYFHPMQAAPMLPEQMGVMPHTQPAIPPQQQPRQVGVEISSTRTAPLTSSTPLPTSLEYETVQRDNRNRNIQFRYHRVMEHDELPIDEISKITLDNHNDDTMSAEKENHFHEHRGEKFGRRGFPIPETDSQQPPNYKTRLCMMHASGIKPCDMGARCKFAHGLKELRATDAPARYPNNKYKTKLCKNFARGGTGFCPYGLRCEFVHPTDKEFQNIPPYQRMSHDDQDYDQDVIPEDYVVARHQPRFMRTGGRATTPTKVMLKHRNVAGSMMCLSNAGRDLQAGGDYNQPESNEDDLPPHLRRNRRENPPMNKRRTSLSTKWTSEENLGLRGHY
GLD-1 RNA inh: GLD-1-TGE RNA interaction inhibition (C. elegans) | inhibition, % at 5.96 µM | Q17339 | purified GLD-1 + fluorescein TGE RNA, fluorescence polarization | 320,000 tested, 0.44% active;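 active = percent inhibition above a per-plate cutoff, the plate mean of test compounds plus 3 SD, cut at about 30% in these data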;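 note: 0% = DMSO wells with GLD-1 and probe and 100% = wells lacking GLD-1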
BCLXL inh: inhibitors of human Bcl-xL; Q07817; GST-Bcl-xL / FITC-Bim BH3 peptide fluorescence polarization; inhibition, % at 10.9 µM; 320,000 tested, 0.7% active; AID 2129;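 active = inhibition above the mean of all tested compounds plus 3 SD, cutoff set per campaign, cut at about 30% in these data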;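 note: 0% = DMSO wells and 100% = unlabeled Bim-BH3 peptide competitor; inhibitors lower millipolarization by displacing the labeled peptide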
MCL1 BIM primary: inhibitors of human MCL1 binding to BIM-BH3 peptide; 320,000 tested, 0.68% active; inhibition, % at 10.9 µM; GST-MCL1 / FITC-Bim-BH3 fluorescence polarization;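 active = inhibition above the mean inhibition of all tested compounds plus 3 SD, set per campaign, cut at about 40% in these data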;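 note: 0% = DMSO wells and 100% = unlabeled Bim-BH3 peptide control; higher means more loss of mP so more displacement of Bim peptide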
* hit, by the source's call; ? = inconclusive; · = no result shown.

SMILES | E coli Lon inh | MEX-5 binding | GLD-1 RNA inh | BCLXL inh | MCL1 BIM primary
CC(C)C(=O)Nc1ccc(N2CCN(C)CC2)c(F)c1 | -3 | 0 | 3 | -1 | -2
CCOC(=O)c1c(/N=C/C2C(=O)NC(=S)NC2=O)sc(C)c1C | · | ? | -13 | -4 | -14
CCCN1CCc2cc(O)cc3c2[C@H]1Cc1ccc(O)c(O)c1-3 | -3 | -82* | 1 | 32* | 37
CC/C(=C\C=C\[C@@H]1C=C[C@@H]2CCC[C@H]2[C@@H]1C(=O)c1ccc[nH]1)[C@@H]1O[C@@H]([C@@H](C)C(=O)O)CC[C@@H]1C | · | ? | 14 | 34* | 32
Cc1cccc(N2C(=O)NC(=O)/C(=C\c3cc(C)n(-c4sc5c(c4C#N)CCCC5)c3C)C2=O)c1C | -30 | 1 | -16 | -3 | -12
O=c1[nH]c2ccccc2n1C1CCN(C(CCc2ccccc2)c2nnnn2C2CCCC2)CC1 (centres undefined) | 2 | · | · | · | ·
O=C1NC(=O)N(Cc2ccc(F)cc2)C(=O)/C1=C\C=C\c1ccco1 | -184 | 0 | -46 | -39 | -55
CC(c1ccccc1)[n+]1ccccc1 (centres undefined) | -8 | 3 | 7 | 1 | 1
N[C@@H](Cc1ccccc1)C(=O)N1C[C@H]2C[C@@H](C1)c1cccc(=O)n1C2 | -2 | 1 | -2 | 2 | 5
COC(=O)C1=CCCN(C)C1 | 2 | 2 | 0 | 3 | -5
CCOC(=O)c1c(-n2c(C)cc(C=C3C(=O)NC(=O)NC3=O)c2C)sc2c1CCCC2 | -10 | -45* | 2 | -2 | -5
COC(=O)C1=C(c2cccc(OC)c2OC)C[C@@H]2CC[C@H]1N2C(=O)N1CCCCC1 | 1 | -1 | -2 | -1 | 0
CC(C)(C)OC(=O)c1c(N)n(Cc2ccco2)c2nc3ccccc3nc12 | -14 | -8 | 48* | 53* | 41*
COCCNC(=O)c1c(N)n(Cc2ccco2)c2nc3ccccc3nc12 | -18 | -1 | 8 | 13 | 17
COc1ccc(OC)c(N=Cc2c(O)n(Cc3ccccc3)c(=S)[nH]c2=O)c1 | -23 | -47* | -5 | -5 | -11
COc1ccc(N=Nc2c(O)[nH]c(=S)[nH]c2=O)cc1 | -66 | 0 | -85 | -42 | -88
CN(C)c1ccc(N=Cc2c(O)n(CCC3=CCCCC3)c(=O)[nH]c2=O)cc1 | -12 | -63* | -2 | 7 | 7
COC(=O)Cn1cc(C=C2C(=O)N(C)C(=O)N(C)C2=O)c2ccccc21 | · | -80* | -9 | -5 | -14
CCOP(=O)(C#Cc1ccccc1)C(O)c1ccc(Br)cc1 (centres undefined) | 1 | 1 | 5 | 3 | 7
O=C1NC(=O)C(=Cc2cc3c(cc2[N+](=O)[O-])OCO3)C(=O)N1 | 4 | -12 | 13 | 32* | 19
CCCn1cc2c3c(cccc31)C1CC(C)CN(C)C1C2 (centres undefined) | · | -27* | · | · | ·
O=C(N/N=C/c1c(O)n(C2CCCCC2)c(=S)[nH]c1=O)c1ccccc1 | -2 | -5 | -5 | 0 | 10
CSc1nc(N)c(N=Nc2ccc([As](=O)(O)O)cc2)c(=O)[nH]1 | -6 | -34* | -2 | 10 | 8
COc1ccc(N2C(=O)NC(=O)/C(=C\c3ccccc3[N+](=O)[O-])C2=O)cc1 | 5 | 1 | -6 | 6 | 7
CCN(CC)C(=O)Cn1cc(C=C2C(=O)N(C)C(=O)N(C)C2=O)c2ccccc21 | -4 | ? | -2 | 2 | -5
SMILES | E coli Lon inh | MEX-5 binding | GLD-1 RNA inh | BCLXL inh | MCL1 BIM primary
CN1C(=O)NC(=O)/C(=C/c2ccc([N+](=O)[O-])s2)C1=O | -26 | -11 | 11 | 14 | 18
O=C1NC(=O)N(Cc2ccccc2)C(=O)/C1=C\c1ccco1 | -96 | -30* | -31 | -13 | -2
COc1ccc(Cn2c(O)c(C=Nc3c(C)n(C)n(-c4ccccc4)c3=O)c(=O)[nH]c2=O)cc1 | 1 | 3 | -10 | -4 | -6
CC(C(=O)Nc1ccc(Br)cc1C(=O)c1ccccc1)N1CCCCC1 (centres undefined) | 24* | 1 | 2 | 7 | 5
O=c1[nH]c(=O)n(-c2cccc(Cl)c2)c(O)c1/C=N/c1ccccn1 | -42 | -29* | -13 | -14 | -18
Cc1cccc(N2C(=O)NC(=O)/C(=C/c3cc4c(cc3[N+](=O)[O-])OCO4)C2=O)c1 | 9 | -69* | 77* | 118* | 119*
O=C(N/N=C/C1C(=O)NC(=S)N(c2ccccc2)C1=O)c1cc(Br)c(O)c(Br)c1 (centres undefined) | -1 | -79* | -6 | 3 | 9
COc1ccc(N=Cc2c(O)n(Cc3ccccc3)c(=S)[nH]c2=O)c(OC)c1 | -4 | -57* | 4 | 7 | 4
COc1cccc(C2(O)CCN(CC(=O)Nc3nc(C)cs3)CC2)c1 | -2 | -51* | -7 | 9 | 8
O=c1[nH]c(=O)n(-c2ccc(Cl)cc2)c(O)c1C=NCCN1CCCCC1 | -7 | -17 | -12 | -8 | -3
c1ccc2c(c1)[nH]c1cnccc12 | -3 | 1 | 2 | 2 | 1
CN(C)C(=O)Oc1ccc2nnc3ccnn3c2c1 | -13 | -3 | 12 | 31* | 29
O=[N+]([O-])c1cc(-c2ccc([As](=O)(O)O)cc2)ccc1[As](=O)(O)O | · | -46* | · | · | ·
NS(=O)(=O)c1ccc(-c2ccc(C=C3C(=O)NC(=S)NC3=O)o2)cc1 | · | -49* | -5 | -16 | -26
Cc1cc(C)cc(-n2c(O)c(C=Nc3ccc(N4CCOCC4)cc3)c(=O)[nH]c2=S)c1 | -27 | -52* | -6 | -17 | -27
COC(=O)C1=C(c2ccc(F)cc2OCc2ccccc2)C[C@@H]2CC[C@H]1N2C(=O)NCc1cc(C)oc1C(F)(F)F | 8 | · | -3 | · | ·
CN(C(=O)Cc1ccc(Cl)c(Cl)c1)C(CN1CCCC1)c1cccc(OCC(=O)O)c1 (centres undefined) | -8 | · | -1 | 12 | 7
CS(=O)(=O)c1ccc(C2=C(CNC(=O)c3cccs3)[C@H]3CC[C@@H](C2)N3Cc2ccco2)cc1 | -5 | · | · | · | ·
CCOP(=O)(Nc1ccc2c(c1)C(=NNC(N)=S)c1ccccc1-2)OCC | -6 | · | · | · | ·
NC(Cc1ccccc1)c1nn[nH]n1 (centres undefined) | -9 | · | · | · | ·
Cc1c2ccncc2c(C)c2c1[nH]c1ccccc12 | -1 | -2 | 0 | 66* | 88*
CCOP(=O)(OCC)C(O)c1ccc(OC)c(OC)c1 (centres undefined) | -2 | 1 | 22 | 34* | 49*
CCOC(=O)c1c(/N=C/C2C(=O)NC(=S)NC2=O)sc2c1CCC2 | -282 | -31* | -192 | -92 | -85
Cc1ccc(-n2c(O)c(C=NCCCn3ccnc3)c(=O)[nH]c2=O)cc1 | 9 | 0 | -2 | -6 | -10
O=C1NC(=O)C(=Cc2ccccc2[N+](=O)[O-])C(=O)N1 | -6 | · | · | · | ·
COc1ccc(/C=C/C(=O)c2c(O)n(CCC3=CCCCC3)c(=O)[nH]c2=O)cc1OC | -13 | -47* | -2 | -2 | -2

Bioassay records deposited in PubChem by several laboratories.
